# Results: the supplement of paper PMC4466140
# B1: unnamed (peptide)
# chain: NAGIRPKFILALNDE
# B2: unnamed (peptide)
# chain: GTIARPLFLVVLFFI
# Experiments:
# Assay in all cases: SPOT peptide array binding signal intensity (averaged, normalized) (arbitrary units (background-subtracted, floor 0; scale differs between SH3 domains)); higher = stronger binding of the SH3 domain to the peptide
# [1] = target: AgAbp1
# Outline: (§1)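 E. coli BL21(DE3) was used to express GST-fused SH3 domains from four yeast species, which were then purified on glutathione Sepharose. These were incubated at 10 μg/ml in TBS-based blocking buffer overnight at 4°C on cellulose membranes carrying synthetic 15-mer peptides, in which cysteines were replaced by serines. Binding signal is the replicate average of normalized, background-subtracted spot intensity, in arbitrary units that differ between domains.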
# [2] = target: AgBbc1
# Outline: as §1
# [3] = target: AgBem1-D1
# Outline: as §1
# [4] = target: AgBzz1-D1
# Outline: as §1
# [5] = target: AgBzz1-D2
# Outline: as §1
# [6] = target: AgCyk3
# Outline: as §1
# [7] = target: AgFus1
# Outline: as §1
# [8] = target: AgHof1
# Outline: as §1
# [9] = target: AgHse1
# Outline: as §1
# [10] = target: AgLsb1
# Outline: as §1
# [11] = target: AgLsb4
# Outline: as §1
# [12] = target: AgMyo5
# Outline: as §1
# [13] = target: AgNbp2
# Outline: as §1
# [14] = target: AgRvs167
# Outline: as §1
# [15] = target: AgSho1
# Outline: as §1
# [16] = target: AgSla1-D1-D2
# Outline: as §1
# [17] = target: AgSla1-D3
# Outline: as §1
# [18] = target: CaAbp1-D1
# Outline: as §1
# [19] = target: CaAbp1-D2
# Outline: as §1
# [20] = target: CaBbc1
# Outline: as §1
# [21] = target: CaBem1-D1
# Outline: as §1
# [22] = target: CaBzz1-D1
# Outline: as §1
# [23] = target: CaBzz1-D2
# Outline: as §1
# [24] = target: CaCyk3
# Outline: as §1
# [25] = target: CaFus1
# Outline: as §1
# [26] = target: CaHof1
# Outline: as §1
# [27] = target: CaHse1
# Outline: as §1
# [28] = target: CaLsb1
# Outline: as §1
# [29] = target: CaLsb4
# Outline: as §1
# [30] = target: CaMyo5
# Outline: as §1
# [31] = target: CaNbp2
# Outline: as §1
# [32] = target: CaRvs167
# Outline: as §1
# [33] = target: CaRvs167-3
# Outline: as §1
# [34] = target: CaSho1
# Outline: as §1
# [35] = target: CaSla1-D1-D2
# Outline: as §1
# [36] = target: CaSla1-D3
# Outline: as §1
# [37] = target: ScAbp1
# Outline: as §1
# [38] = target: ScBbc1
# Outline: as §1
# [39] = target: ScBem1-D1
# Outline: as §1
# [40] = target: ScBzz1-D1
# Outline: as §1
# [41] = target: ScBzz1-D2
# Outline: as §1
# [42] = target: ScCyk3
# Outline: as §1
# [43] = target: ScFus1
# Outline: as §1
# [44] = target: ScHof1
# Outline: as §1
# [45] = target: ScHse1
# Outline: as §1
# [46] = target: ScLsb1
# Outline: as §1
# [47] = target: ScLsb2
# Outline: as §1
# [48] = target: ScLsb3
# Outline: as §1
# [49] = target: ScLsb4
# Outline: as §1
# [50] = target: ScMyo3
# Outline: as §1
# [51] = target: ScMyo5
# Outline: as §1
# [52] = target: ScNbp2
# Outline: as §1
# [53] = target: ScPex13
# Outline: as §1
# [54] = target: ScRvs167
# Outline: as §1
# [55] = target: ScSho1
# Outline: as §1
# [56] = target: ScSla1-D1-D2
# Outline: as §1
# [57] = target: ScSla1-D3
# Outline: as §1
# [58] = target: SpAbp1-D1
# Outline: as §1
# [59] = target: SpBbc1
# Outline: as §1
# [60] = target: SpBzz1-D1
# Outline: as §1
# [61] = target: SpBzz1-D2
# Outline: as §1
# [62] = target: SpCyk3
# Outline: as §1
# [63] = target: SpHof1
# Outline: as §1
# [64] = target: SpHof1-2
# Outline: as §1
# [65] = target: SpHof1-3
# Outline: as §1
# [66] = target: SpHse1
# Outline: as §1
# [67] = target: SpLsb1
# Outline: as §1
# [68] = target: SpLsb4
# Outline: as §1
# [69] = target: SpMyo1
# Outline: as §1
# [70] = target: SpNbp2
# Outline: as §1
# [71] = target: SpPex13
# Outline: as §1
# [72] = target: SpRvs167
# Outline: as §1
# [73] = target: SpSla1-D1-D2
# Outline: as §1
# [74] = target: SpSla1-D3
# Outline: as §1
binder,measurement,setting,value
B1,SPOT peptide array binding signal intensity,[1],≤ 0
same,SPOT peptide array binding signal intensity,[2],2.75
same,SPOT peptide array binding signal intensity,[3],11.5
same,SPOT peptide array binding signal intensity,[4],44
same,SPOT peptide array binding signal intensity,[5],77
same,SPOT peptide array binding signal intensity,[6],7
same,SPOT peptide array binding signal intensity,[7],68
same,SPOT peptide array binding signal intensity,[8],13.8
same,SPOT peptide array binding signal intensity,[9],616
same,SPOT peptide array binding signal intensity,[10],2
same,SPOT peptide array binding signal intensity,[11],25
same,SPOT peptide array binding signal intensity,[12],1
same,SPOT peptide array binding signal intensity,[13],0.5
same,SPOT peptide array binding signal intensity,[14],2.33
same,SPOT peptide array binding signal intensity,[15],9.5
same,SPOT peptide array binding signal intensity,[16],3
same,SPOT peptide array binding signal intensity,[17],4
same,SPOT peptide array binding signal intensity,[18],≤ 0
same,SPOT peptide array binding signal intensity,[19],≤ 0
same,SPOT peptide array binding signal intensity,[20],1.5
same,SPOT peptide array binding signal intensity,[21],1
same,SPOT peptide array binding signal intensity,[22],72
same,SPOT peptide array binding signal intensity,[23],26.2
same,SPOT peptide array binding signal intensity,[24],2
same,SPOT peptide array binding signal intensity,[25],1120
same,SPOT peptide array binding signal intensity,[26],1
same,SPOT peptide array binding signal intensity,[27],6.5
same,SPOT peptide array binding signal intensity,[28],1
same,SPOT peptide array binding signal intensity,[29],≤ 0
same,SPOT peptide array binding signal intensity,[30],27.2
same,SPOT peptide array binding signal intensity,[31],122
same,SPOT peptide array binding signal intensity,[32],1.17
same,SPOT peptide array binding signal intensity,[33],17
same,SPOT peptide array binding signal intensity,[34],222
same,SPOT peptide array binding signal intensity,[35],≤ 0
same,SPOT peptide array binding signal intensity,[36],10.8
same,SPOT peptide array binding signal intensity,[37],≤ 0
same,SPOT peptide array binding signal intensity,[38],≤ 0
same,SPOT peptide array binding signal intensity,[39],1
same,SPOT peptide array binding signal intensity,[40],43
same,SPOT peptide array binding signal intensity,[41],19
same,SPOT peptide array binding signal intensity,[42],54.5
same,SPOT peptide array binding signal intensity,[43],159
same,SPOT peptide array binding signal intensity,[44],≤ 0
same,SPOT peptide array binding signal intensity,[45],628
same,SPOT peptide array binding signal intensity,[46],1.5
same,SPOT peptide array binding signal intensity,[47],≤ 0
same,SPOT peptide array binding signal intensity,[48],≤ 0
same,SPOT peptide array binding signal intensity,[49],≤ 0
same,SPOT peptide array binding signal intensity,[50],2.5
same,SPOT peptide array binding signal intensity,[51],≤ 0
same,SPOT peptide array binding signal intensity,[52],23.5
same,SPOT peptide array binding signal intensity,[53],≤ 0
same,SPOT peptide array binding signal intensity,[54],≤ 0
same,SPOT peptide array binding signal intensity,[55],158
same,SPOT peptide array binding signal intensity,[56],≤ 0
same,SPOT peptide array binding signal intensity,[57],6.5
same,SPOT peptide array binding signal intensity,[58],≤ 0
same,SPOT peptide array binding signal intensity,[59],4
same,SPOT peptide array binding signal intensity,[60],201
same,SPOT peptide array binding signal intensity,[61],≤ 0
same,SPOT peptide array binding signal intensity,[62],2
same,SPOT peptide array binding signal intensity,[63],28.8
same,SPOT peptide array binding signal intensity,[64],19
same,SPOT peptide array binding signal intensity,[65],214
same,SPOT peptide array binding signal intensity,[66],481
same,SPOT peptide array binding signal intensity,[67],≤ 0
same,SPOT peptide array binding signal intensity,[68],≤ 0
same,SPOT peptide array binding signal intensity,[69],≤ 0
same,SPOT peptide array binding signal intensity,[70],16.5
same,SPOT peptide array binding signal intensity,[71],4
same,SPOT peptide array binding signal intensity,[72],3.5
same,SPOT peptide array binding signal intensity,[73],4
same,SPOT peptide array binding signal intensity,[74],≤ 0
B2,SPOT peptide array binding signal intensity,[31],600
same,SPOT peptide array binding signal intensity,[32],49
same,SPOT peptide array binding signal intensity,[33],17
same,SPOT peptide array binding signal intensity,[34],730
same,SPOT peptide array binding signal intensity,[35],≤ 0
same,SPOT peptide array binding signal intensity,[36],5.75
same,SPOT peptide array binding signal intensity,[37],3
same,SPOT peptide array binding signal intensity,[38],≤ 0
same,SPOT peptide array binding signal intensity,[39],1
same,SPOT peptide array binding signal intensity,[40],40
same,SPOT peptide array binding signal intensity,[41],37.5
same,SPOT peptide array binding signal intensity,[42],50
same,SPOT peptide array binding signal intensity,[43],2030
same,SPOT peptide array binding signal intensity,[44],≤ 0
same,SPOT peptide array binding signal intensity,[45],472
same,SPOT peptide array binding signal intensity,[46],≤ 0
same,SPOT peptide array binding signal intensity,[47],≤ 0
same,SPOT peptide array binding signal intensity,[48],≤ 0
same,SPOT peptide array binding signal intensity,[49],≤ 0
same,SPOT peptide array binding signal intensity,[50],≤ 0
same,SPOT peptide array binding signal intensity,[51],1
same,SPOT peptide array binding signal intensity,[52],78.5
same,SPOT peptide array binding signal intensity,[53],≤ 0
same,SPOT peptide array binding signal intensity,[54],1.67
same,SPOT peptide array binding signal intensity,[55],1050
same,SPOT peptide array binding signal intensity,[56],≤ 0
same,SPOT peptide array binding signal intensity,[57],1
same,SPOT peptide array binding signal intensity,[58],3.5
same,SPOT peptide array binding signal intensity,[59],2
same,SPOT peptide array binding signal intensity,[60],111
same,SPOT peptide array binding signal intensity,[61],≤ 0
same,SPOT peptide array binding signal intensity,[62],24
same,SPOT peptide array binding signal intensity,[63],45
same,SPOT peptide array binding signal intensity,[64],22.5
same,SPOT peptide array binding signal intensity,[65],637
same,SPOT peptide array binding signal intensity,[66],1630
same,SPOT peptide array binding signal intensity,[67],≤ 0
same,SPOT peptide array binding signal intensity,[68],≤ 0
same,SPOT peptide array binding signal intensity,[69],4.25
same,SPOT peptide array binding signal intensity,[70],160
same,SPOT peptide array binding signal intensity,[71],1
same,SPOT peptide array binding signal intensity,[72],≤ 0
same,SPOT peptide array binding signal intensity,[73],1
same,SPOT peptide array binding signal intensity,[74],≤ 0
